# Assay results from PubChem BioAssay AID1347426 (Functional Genomics Laboratory (NCATS/FGL), 2020).
# The whole screen tested about 31,000 sequences, of which about 1,400 (4.5%) were called active. This is one part of a sample in which actives are shown more often than they occur.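 The calls were made as follows: active = median seed-adjusted z-score above 1 or below -1; inactive = the rest.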
# Experiment: Novel Modifiers of Survival Motor Neuron (SMN) Protein: Gene Identification via Genome-wide siRNA Screen;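 also: luminescence tracks full-length SMN protein made from the SMN2 reporter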
# Conditions: HEK293T SMN2-luciferase reporter, siRNA knockdown, 72 h; actives lie on both sides
# Outline: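 siRNA screen, 10418 genes ×3 siRNAs; 1 pmol/well, lipid reverse transfection into HEK293T SMN2-luc reporter line. 72 h, 37 °C, 5% CO2; ONE-Glo readout. Data: neg-ctrl normalized, log10, MAD; hit = MAD >1.0 or < -1.0.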
row,Sequence,median seed-adjusted z-score
1,GCAUCAGCUUCGAUGAGUATT against S100A16,0.24 (inactive)
2,CGAGUUUGCUUGGUCAGAATT against SF3B1,-3.65 (active)
3,GAGUUCACCCAGAUCGAAATT against CHMP6,-1.81 (active)
4,GCUUUUACAACAUUUCGAATT against SLC30A4,0.158 (inactive)
5,GUGUGAUUCUUGGAGCAAATT against PLD2,-0.743 (inactive)
6,CAAAGAACCUAUCCGCUUATT against GGA2,-0.142 (inactive)
7,GAAUUAAAGAUUUGGUUGATT against EFCAB1,-0.719 (inactive)
8,GACAAUGGGUUAUUCAGGATT against FNTA,1.04 (active)
9,GCCCAAACUGAGUACAACUTT against PLA2G10,1.07 (active)
10,GCAGAGACACCUUGAAGUATT against GAD1,0.101 (inactive)
11,GCUGGACCGUAAAAUUGAATT against PSMC4,-0.361 (inactive)
12,GCCGAGCUCUUUAUCCUCUTT against TRHDE,0.429 (inactive)
13,GAGCAGUCGCGAGAAGAUUTT against PPP1R12C,-0.535 (inactive)
14,AGAGCACAUCAAAUCAGAATT against PAX2,0.341 (inactive)
15,GCAGUAGAAGUAUCCGGGATT against THSD4,0.0657 (inactive)
16,GCCGAACUAUCUGAGAAUATT against PCDH1,-0.514 (inactive)
17,CAUUUGGUCUAGACAGUUUTT against TDP1,-0.352 (inactive)
18,UGAGGACAAGGAUUUGGAATT against EIF2S2,0.576 (inactive)
19,AGGCAAAGACGGAACAACATT against TRIM69,0.214 (inactive)
20,GCCUCCCACUACUUUGAAATT against IL2RB,0.333 (inactive)
21,AUACUACGUUGAUUACAAATT against LRRTM1,-0.528 (inactive)
22,GAGCUGCAACUGACAUCUUTT against PLTP,1.09 (active)

row,Sequence,median seed-adjusted z-score
1,GGAUUUUUGAUUUUCCGAATT against TUBAL3,1.05 (active)
2,CUUGGAUGAUGGCAAGACATT against TCEB2,1.28 (active)
3,CGAUAUAAGCUCCGAGAGATT against POLR2E,-1.25 (active)
4,GGGAGAAGGUGAGCAGUAUTT against ZYX,0.273 (inactive)
5,GUCACAAGAUGGUCAAAAATT against CTNND2,-0.0491 (inactive)
6,GCCUCUACAGCAGAAGAAATT against LAMB2,1.12 (active)
7,AGAUAGAAAUUGACUUUGATT against BRD3,0.633 (inactive)
8,CACUAUUCCCAGAUCUUUATT against SMAD5,-0.701 (inactive)
9,GAACUGCACCAAAGAAACATT against AKTIP,-0.194 (inactive)
10,GCUGCUCACUGUUUCAUGATT against PRSS36,0.589 (inactive)
11,CAAAUACGGUAAUGCUGUATT against COX7B,-1.16 (active)
12,GAAUGCGAUUCACACCUUUTT against CAT,0 (inactive)
13,CGAGGACAUUGAUAACGAATT against CCNB2,0.0328 (inactive)
14,GGAUAUUAGUGUCGUGCAATT against ARHGEF7,0.185 (inactive)
15,CGGAUGCACAAGCUAAAUATT against BHLHA15,-0.199 (inactive)
16,CUAUGUGAUUGAUCAAGGATT against PRKAR1A,0.428 (inactive)
17,GGUCAUAGGUUUUGGAUCUTT against HIATL1,0.327 (inactive)
18,GGGUCCCUAUUAUCCAGCATT against BAT3,0.567 (inactive)
19,AGGUCAAUGUGACUUUCCATT against KCNJ10,-0.0371 (inactive)
20,GCACGAGGCUGGUACAGUUTT against MFNG,0.377 (inactive)
21,GGAGAACCACAGUUGCUUUTT against IL17RA,-1.29 (active)
22,GACAGACUGUGCAUAUGUATT against GPR15,0.101 (inactive)

row,Sequence,median seed-adjusted z-score
1,GGCCUUUAGUUAUAAAGGATT against TIMM8A,0.173 (inactive)
2,AGCUCAACCGGUUUAAUAATT against SLC9A1,0 (inactive)
3,AGCAGAAGAUGGUAGAUGATT against VIL1,0.368 (inactive)
4,CCUCUUCCACCGCUACUUCTT against TREX2,-0.918 (inactive)
5,CCCAGGAAGUUCUACUACATT against HS6ST1,-0.436 (inactive)
6,CCUUCAGUCUUAACUCCAATT against ZKSCAN1,0.229 (inactive)
7,GCAGCUUUAACCAUUAAAATT against LTB4R,0.498 (inactive)
8,CCACCGAGCUAACAUCUGATT against MFAP3L,1.03 (active)
9,GUGCAUGUAUGAAGCCGAATT against NDUFB10,-0.39 (inactive)
10,GUAUAGGGCCUGUAAGUUUTT against LANCL1,0 (inactive)
11,CGGGAACACGUUUCAGGGATT against GPR157,0.152 (inactive)
12,GCAUUCAUCACUUCGAAAATT against BNC2,-0.0556 (inactive)
13,CUACCCAACCUGUAGCUAATT against UBE2J1,-1.2 (active)
14,CACUGUUUAUGUAUAUGGATT against RHOT1,-0.189 (inactive)
15,GCUAUGGUGCUGUCGCUUATT against RHOXF2,-0.331 (inactive)
16,GGUACGAAUGAAUACCUUUTT against PTPN4,-0.447 (inactive)
17,GAGUCACAUUUGAGGUUCATT against CSF2RA,-0.227 (inactive)
18,GCAUGUAUCUGCUUGAUAUTT against ODC1,-1.64 (active)
19,CAGGCGCCUGAAGUACAUATT against SLC35A2,1.06 (active)
20,UGAUUUACCUGAGCUGUAATT against GSTT2,0.0298 (inactive)
21,CCUCGUCCGUAGUCUCCUUTT against ADRB1,1.06 (active)
22,GGGAAGAACAGAAUACUGATT against ZNF563,0.00283 (inactive)

row,Sequence,median seed-adjusted z-score
1,GCAGAAAAGAACAACUUGUTT against RAB11B,-0.857 (inactive)
2,CAAAAUGCAUUAGCUGAAATT against VIP,1.52 (active)
3,UCACCACCGUGUCUAAGAATT against MPO,-0.223 (inactive)
4,GGAGUGCUAGAAUCUACUATT against HEPH,-0.293 (inactive)
5,GCAGUUCACCCAUCCAGUATT against THY1,-1.1 (active)
6,GAAAUACAAGGAAUCUGAATT against TMTC4,-1.16 (active)
7,ACAUCGUAGUGGGACGAAUTT against EXOSC2,-0.0798 (inactive)
8,GCGCAGACGUGAUUGUCAATT against DAO,-0.00887 (inactive)
9,CAAGCUCUGAUAUACCGAATT against HIVEP1,0.532 (inactive)
10,AGAUCUACAUCGUGAUGAATT against CDC2L1,-1.14 (active)
11,GGACCAAGAUGAUCAGAAATT against SAFB,-0.954 (inactive)
12,UCGUGGACCUGGUCUGUUATT against OGDHL,-0.0878 (inactive)
13,GGACUAUGCAAAGAAUCUATT against RPS6KB1,1.4 (active)
14,GCUUAUUUAUGUAUCAAUATT against ADRB1,1.06 (active)
15,CAAGCAUCUUUGUCAAAGATT against PTH2R,-0.492 (inactive)
16,GGAUCGAUUCUGAAUAUGATT against PAPSS1,-0.648 (inactive)
17,GCACGUCGAGCAAUCCAAATT against MYOD1,0.309 (inactive)
18,CCAGUGCUGUCAGUACGAUTT against LY6G5B,-1.29 (active)
19,GGACGAAUGAGUUCCAGUUTT against PCDHB8,1.15 (active)
20,GGAGAGACCAGUAAACCGATT against NSFL1C,-0.0899 (inactive)
21,GCACUCUUCUCAUUCACGATT against ATP1B3,-0.225 (inactive)
22,GCACCAUCGUCCUUGAACATT against DUOX1,-1.09 (active)

row,Sequence,median seed-adjusted z-score
1,GCAUGUACGACCAAUGUAATT against NR3C1,-0.47 (inactive)
2,GAGCUAUAGUAAUUGCUCUTT against MIF4GD,0.373 (inactive)
3,AAGGUAAAAUUGAAGAGUUTT against SERPINB9,0 (inactive)
4,AAGAGUCAGUUUUCAGAUATT against CHID1,0.199 (inactive)
5,GGUGAUUCAAGAUGCCCAATT against PXMP2,-0.444 (inactive)
6,GAUCCGAGAUCAACACCUUTT against PIK3R3,-1.88 (active)
7,CACUCACACCAACCUGUGATT against GNG13,-0.516 (inactive)
8,GGGCAAUGAUAGAAAGAAUTT against STK35,0.519 (inactive)
9,CCAUCUGUUUGAACUUAGATT against TLR5,0 (inactive)
10,AACCCAUCGUUCCAUAUUATT against PPOX,0.519 (inactive)
11,GGAAAGUUUUUAAGGCGAATT against UHRF2,-0.0941 (inactive)
12,GGCUUGCGCAAGAUCAAUATT against ATRNL1,-0.142 (inactive)
13,GUCUAUGAAUUGGACAAGATT against PGAM1,-0.234 (inactive)
14,GUAUCAAUCUUUGCGGAUATT against KL,-0.267 (inactive)
15,CUACAAAUCCCUUACCAAUTT against TRDMT1,0 (inactive)
16,GGAAUGUGGUAACAGGAGATT against GMPR2,0.232 (inactive)
17,GGACAGCUAUGACUCGGAUTT against DOC2A,0.299 (inactive)
18,AACUGGGAAUUGAGAGGUATT against SOX12,0.478 (inactive)
19,CCGAUCAAGUGAACAUAGATT against AKAP4,0.116 (inactive)
20,GGUGGUACAAGAGAACGAATT against JARID2,0.115 (inactive)
21,GAAAUCUUCUUGAGUGUAATT against GPR141,-0.777 (inactive)
